POLI inh = qHTS for Inhibitors of Polymerase Iota | 390,000 tested, 1% active | Pol iota fluorescent replication assay, 10 min | Potency, µM (top dose mostly 115 µM), inactives show at the top dose activity, negative = inhibition, most hits filed as inhibitors | AID 588590, 2011 | DNA polymerase iota (Homo sapiens), Q9UNA4
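Pol iota at 10 nM preincubated 15 min with compounds at room temperature; reaction started with fluorescent substrate, 50 nM final. Fluorescence read kinetically at 0 and 10 min; buffer-only wells as negative control.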
WRN helicase inh-1 = qHTS for Inhibitors of WRN Helicase; Bifunctional 3'-5' exonuclease/ATP-dependent helicase WRN (Homo sapiens), Q14191; WRN helicase unwinding, fluorescent forked duplex, kinetic; Potency, µM (top dose mostly 114 µM), for the others: at the highest dose activity change, negative = inhibition, actives largely listed as inhibitors; 360,000 tested, 0.46% active; AID 651768, 2012; also: % is scaled to controls: 0 for no effect and ±100 for the full control effect; nearly all actives have a fitted effect of over 55% in size
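Primary qHTS, 1536-well format. 20 nM WRN + compound, 15 min RT; start with 100 nM forked fluorophore/quencher duplex, 2 mM ATP (final); kinetic read ex 525/em 598 nm.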
Pol eta inh-1 = qHTS for Inhibitors of Polymerase Eta; AID 588591, 2011; Potency, µM (series often up to 114 µM), for the others: at the top dose activity change, negative = inhibition, most hits filed as inhibitors; 390,000 tested, 1.2% active; DNA polymerase eta (Homo sapiens), Q9Y253; recombinant Pol eta, fluorescent DNA replication assay; also: % is scaled to controls: 0 for no effect and ±100 for the full control effect
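Pol eta (10 nM) was preincubated with compounds for 15 min at room temperature, after which fluorescent replication substrate (50 nM final) was added to start the reaction. Fluorescence was read kinetically at 0 and 10 min.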
POLB inh = qHTS Assay for Inhibitors of DNA Polymerase Beta. P06746. Pol beta primer extension/strand displacement, fluorescence kinetic. Potency, µM (series often up to 114 µM), without a hit: at the top dose activity change, negative = inhibition, most hits filed as inhibitors. 340,000 tested, 1.3% active. AID 485314, 2010; also: % is scaled to controls: 0 for no effect and ±100 for the full control effect
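Values derive from four-parameter Hill fits of normalized kinetic data: reads at 0 and 10 min following addition of 50 nM substrate to 10 nM Pol beta preincubated 15 min with compound.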
Pol kappa inh-1 = qHTS for Inhibitors of Polymerase Kappa. DNA polymerase kappa (Homo sapiens), Q9UBT6. purified Pol kappa, fluorescent DNA synthesis assay, 10 min. Potency, µM (doses to about 107 µM), for inactives: at the top dose activity, negative = inhibition, hits mostly inhibitors. 400,000 tested, 0.53% active; also: % is scaled to controls: 0 for no effect and ±100 for the full control effect
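Inhibition of 10 nM Pol kappa is measured by a fluorescent read-out at 0 and 10 min following addition of 50 nM substrate (final), with a 15-min room-temperature compound preincubation.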
FEN1 inh-1 = qHTS Assay for the Inhibitors of Human Flap endonuclease 1 (FEN1) | Potency, µM (highest dose often 114 µM), for the others: top-dose activity change, negative = inhibition, actives largely listed as inhibitors | AID 588795, 2011 | Recombinant FEN1 flap cleavage, fluorescence, 15 min | 390,000 tested, 0.35% active; also: % is scaled to controls: 0 for no effect and ±100 for the full control effect; nearly all actives have a fitted effect of over 65% in size
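Quantitative HTS format: each compound was titrated, incubated with 10 nM nuclease for 15 min at room temperature, then challenged with flap substrate at 50 nM final. Signal change over 15 min gave concentration–effect curves.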
TbPGK inh = qHTS for inhibitors of Phosphogylcerate Kinase: Hit Validation Screen. shares compounds with Pol kappa inh-1. TbPGK coupled GAPDH assay, Kinase-Glo luminescence. Potency, µM (top dose mostly 57.5 µM), for inactives: top-dose activity change, negative = inhibition, hits mostly inhibitors. 500 tested, 79% active. AID 686980, 2013; also: % is scaled to controls: 0 for no effect and ±100 for the full control effect; nearly all actives have a fitted effect of over 65% in size
POLI cherry-pick = qHTS for Inhibitors of Polymerase Iota: Confirmatory Assay for Cherry-picked Compounds; shares compounds with Pol kappa inh-1; Potency, µM, hits mostly inhibitors; 1,500 tested, 77% active; Pol iota primer extension, TAMRA/BHQ fluorescence; AID 720496, 2013
Pol kappa inh-2 = qHTS for Inhibitors of Polymerase Kappa: Confirmatory Assay for Cherry-picked Compounds | shares compounds with Pol eta inh-1 | purified Pol-kappa, fluorescent strand-displacement substrate | Potency, µM, most hits filed as inhibitors | 920 tested, 76% active
Pol eta inh-2 = qHTS for Inhibitors of Polymerase Eta: Confirmatory Assay for Cherry-picked Compounds | Potency, µM, usual class: inhibitors | Pol eta primer extension, TAMRA/BHQ fluorescence, 10 min | 2,600 tested, 64% active | shares compounds with Pol eta inh-1
FEN1 inh-2 = qHTS Assay for the Inhibitors of FEN1: Confirmatory Assay for Cherry-picked Compounds. 880 tested, 79% active. shares compounds with FEN1 inh-1. FEN1 flap cleavage, TAMRA/BHQ2 fluorogenic DNA substrate. Potency, µM, usual class: inhibitors; also: nearly all actives have a fitted effect of over 60% in size
WRN helicase inh-2 = qHTS for Inhibitors of WRN Helicase: Confirmatory Assay for Cherry-picked Compounds; shares compounds with WRN helicase inh-1; WRN helicase DNA unwinding, fluorescence kinetic; Potency, µM (top dose mostly 57.1 µM), for inactives: top-dose activity, negative = inhibition, usual class: inhibitors; 610 tested, 63% active; AID 720497, 2013; also: nearly all actives have a fitted effect of over 65% in size
TO DNA binding = qHTS for Inhibitors of WRN Helicase: Thiazole Orange DNA Binding Counterscreen. Potency, µM (titrated, usually from 57.1 µM), for inactives: at the highest dose activity change, negative = inhibition, hits mostly inhibitors. 610 tested, 10% active. AID 720499, 2013. shares compounds with WRN helicase inh-1. thiazole orange DNA binding displacement, fluorescence;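 also: drop in dye fluorescence marks compound binding to DNA; % is scaled to controls: 0 for no effect and ±100 for the full control effect; nearly all actives have a fitted effect of over 60% in size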
BLM counter = qHTS for Inhibitors of WRN Helicase: BLM Helicase Counterscreen for WRN Inhibitors. Potency, µM (doses to about 57.1 µM), for inactives: top-dose activity change, negative = inhibition, hits mostly inhibitors. 610 tested, 60% active. shares compounds with WRN helicase inh-1. Recombinant BLM helicase DNA unwinding, red fluorescence. AID 720503, 2013; also: nearly all actives have a fitted effect of over 60% in size
Target sequence (P54132 whole entry, looked up): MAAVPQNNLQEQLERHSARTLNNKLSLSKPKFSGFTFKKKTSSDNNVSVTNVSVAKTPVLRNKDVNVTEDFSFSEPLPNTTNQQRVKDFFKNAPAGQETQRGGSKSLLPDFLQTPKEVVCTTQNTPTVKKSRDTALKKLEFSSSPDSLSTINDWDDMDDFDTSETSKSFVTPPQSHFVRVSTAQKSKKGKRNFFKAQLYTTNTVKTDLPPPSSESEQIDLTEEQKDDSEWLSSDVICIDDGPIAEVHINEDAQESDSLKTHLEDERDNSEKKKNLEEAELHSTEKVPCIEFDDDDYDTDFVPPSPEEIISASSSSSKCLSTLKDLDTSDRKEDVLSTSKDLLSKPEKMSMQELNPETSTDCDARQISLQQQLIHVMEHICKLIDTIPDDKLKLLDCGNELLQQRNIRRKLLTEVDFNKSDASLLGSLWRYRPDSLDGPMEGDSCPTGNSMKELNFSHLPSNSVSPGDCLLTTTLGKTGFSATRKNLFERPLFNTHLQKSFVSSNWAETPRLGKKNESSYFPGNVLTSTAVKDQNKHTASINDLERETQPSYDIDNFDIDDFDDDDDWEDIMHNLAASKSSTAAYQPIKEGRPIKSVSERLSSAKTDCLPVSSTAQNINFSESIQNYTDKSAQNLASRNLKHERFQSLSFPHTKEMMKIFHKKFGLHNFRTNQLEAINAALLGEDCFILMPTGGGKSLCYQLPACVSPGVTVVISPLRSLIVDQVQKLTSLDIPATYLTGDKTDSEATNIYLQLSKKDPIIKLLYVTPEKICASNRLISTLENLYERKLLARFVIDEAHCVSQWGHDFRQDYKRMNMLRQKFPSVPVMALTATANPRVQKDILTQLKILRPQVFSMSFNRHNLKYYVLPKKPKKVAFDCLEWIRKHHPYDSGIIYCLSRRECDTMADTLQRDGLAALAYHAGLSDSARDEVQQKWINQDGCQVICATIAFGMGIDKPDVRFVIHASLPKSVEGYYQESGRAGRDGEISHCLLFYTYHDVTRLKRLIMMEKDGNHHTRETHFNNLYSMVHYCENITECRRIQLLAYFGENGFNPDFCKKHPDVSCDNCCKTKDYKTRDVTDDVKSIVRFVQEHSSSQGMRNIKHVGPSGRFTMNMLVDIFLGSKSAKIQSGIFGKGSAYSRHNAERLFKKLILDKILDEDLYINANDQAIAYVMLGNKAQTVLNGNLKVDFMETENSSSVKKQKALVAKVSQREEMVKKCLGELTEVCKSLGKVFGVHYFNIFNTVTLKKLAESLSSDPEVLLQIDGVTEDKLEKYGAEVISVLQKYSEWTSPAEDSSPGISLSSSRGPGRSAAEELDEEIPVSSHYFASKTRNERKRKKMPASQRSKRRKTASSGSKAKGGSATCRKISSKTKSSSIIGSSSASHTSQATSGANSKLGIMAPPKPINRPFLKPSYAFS
Starred values were filed as active, the others as inactive; [ ] = remark or other dose. This is a sample that favours compounds with a hit; in the whole collection about 2.4% have one here. Calls follow the shape of the dose curve; as a rule, active = well fitted curve in the direction sought with a large enough effect; inconclusive = small, poorly fitted or top-dose-only effect, or another doubt; inactive = no such curve, though single readings can be large; an effect the other way counts as inactive or inconclusive. Potency is read from the fitted curve at half-maximal effect.

How did C=CC1=C(C(=O)O)N2C(=O)[C@@H](NC(=O)/C(=N\O)c3csc(N)n3)[C@H]2SC1 (stereo in doubt) do in these assays?
POLI inh: inconclusive; WRN helicase inh-1: -17%; Pol eta inh-1: inconclusive; Pol kappa inh-1: inconclusive; FEN1 inh-1: -18%; Pol eta inh-2: inconclusive

How did Cc1ccc(C)n1-c1sc2c(c1C(=O)O)CCCC2 do in these assays?
POLI inh: inconclusive; WRN helicase inh-1: inconclusive; Pol eta inh-1: 7.9µM*; POLB inh: 14µM*; Pol kappa inh-1: 50µM*; FEN1 inh-1: 2%; POLI cherry-pick: 60*; Pol eta inh-2: 27*; WRN helicase inh-2: 14µM*; TO DNA binding: 0%; BLM counter: 15µM*

What do the screens show for `COc1cccc(C(=O)N(Cc2cccnc2)c2nc3c(OC)ccc(C)c3s2)c1OC`?
POLI inh: -5%; Pol eta inh-1: -18%; POLB inh: inconclusive; Pol kappa inh-1: -8%[60.1 µM]; FEN1 inh-1: -6%

How did COc1cc(/C=N/Nc2ccccc2[N+](=O)[O-])cc(OC)c1O do in these assays?
POLI inh: 60%; WRN helicase inh-1: -1%; Pol eta inh-1: -10%; POLB inh: 2%; Pol kappa inh-1: 5%; FEN1 inh-1: 2%

Results for Cc1ccc(S(=O)(=O)c2ccc([N+](=O)[O-])cn2)cc1 ?
POLI inh: inconclusive; WRN helicase inh-1: inconclusive; Pol eta inh-1: -2%; POLB inh: 14%; Pol kappa inh-1: 1%; FEN1 inh-1: -21%; WRN helicase inh-2: -12%; TO DNA binding: -11%; BLM counter: -2%

How did O=C1/C(=C/c2ccco2)SC(=S)N1c1cccnc1 do in these assays?
POLI inh: inconclusive; WRN helicase inh-1: 13µM*; Pol eta inh-1: 2.8µM*; POLB inh: 1.6µM*; Pol kappa inh-1: 8.9µM*; FEN1 inh-1: 28µM*; TbPGK inh: 3.3µM*; POLI cherry-pick: 3.8*; Pol kappa inh-2: 4.7*; Pol eta inh-2: 5.4*; WRN helicase inh-2: 22µM*; TO DNA binding: -22%; BLM counter: 8.6µM*

Results for COc1ccccc1N(CC(=O)NCc1ccco1)S(=O)(=O)c1ccc(C)cc1 ?
POLI inh: 5.6µM*; WRN helicase inh-1: 35µM*; Pol eta inh-1: 10µM*; POLB inh: 11µM*; Pol kappa inh-1: 32µM*; FEN1 inh-1: inconclusive; TbPGK inh: 16µM*; POLI cherry-pick: 21*; Pol kappa inh-2: 11*; Pol eta inh-2: 27*; WRN helicase inh-2: 17µM*; TO DNA binding: 29%; BLM counter: 14µM*

What do the screens show for `C=CCn1c(SCC(=O)c2ccc(O)c(O)c2)nnc1-c1ccc(OC)cc1`?
POLI inh: 50µM*; WRN helicase inh-1: 28µM*; Pol eta inh-1: 10µM*; Pol kappa inh-1: 45µM*; FEN1 inh-1: -1%; POLI cherry-pick: inconclusive; Pol eta inh-2: inconclusive; WRN helicase inh-2: 17µM*; TO DNA binding: -4%; BLM counter: inconclusive

What do the screens show for `Cc1cc(=O)c2c(o1)C(=O)c1occc1C2=O`?
POLI inh: 6.3µM*; WRN helicase inh-1: 25µM*; Pol eta inh-1: 10µM*; Pol kappa inh-1: 32µM*; FEN1 inh-1: 50µM*; POLI cherry-pick: 47*; Pol kappa inh-2: 42*; Pol eta inh-2: 30*; FEN1 inh-2: inconclusive; WRN helicase inh-2: 24µM*; TO DNA binding: -24%; BLM counter: inconclusive

Results for NC(=O)N/N=C/c1ccc(N2CCOCC2)s1 ?
POLI inh: -6%; WRN helicase inh-1: -4%; Pol eta inh-1: -13%; POLB inh: 5%; Pol kappa inh-1: -7%; FEN1 inh-1: 0%

What do the screens show for `COC(=O)NNC(=O)COc1ccc(Br)c(C)c1`?
POLI inh: 24%; WRN helicase inh-1: 1%; Pol eta inh-1: -18%; POLB inh: -5%; Pol kappa inh-1: -24%; FEN1 inh-1: 8%

Results for Cc1oc(-c2cccc(Cl)c2)nc1CN1CCC(C(=O)NCc2ccco2)CC1 ?
POLI inh: 0%; WRN helicase inh-1: 1%; Pol eta inh-1: -1%; POLB inh: -1%; Pol kappa inh-1: -1%; FEN1 inh-1: 3%

Compound activity deposited in PubChem by National Center for Advancing Translational Sciences (NCATS).
